Screens from PubChem BioAssay.
In the library only some 1.5% were active in any assay of this set; here they are far more common.
IL2 activator – activators of IL-2; IL-2 activation reporter assay, cell-based qHTS; stimulated with anti-CD3/CD4/CD28 beads; in transgenic mouse T cells; activation, % (series mostly up to about 46 µM); 360,000 tested, 0.065% active; in the data active means activation above about 50%; inconclusive means mostly about 30% to 49%; further: 0% is about no effect
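Unstimulated transgenic mouse T cells, 750 per well, received compound and, after 60 minutes, anti-CD3/anti-CD4 bead plus anti-CD28 stimulation. EGFP and DsRed were quantified after 18 hours.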
12-LOX inh – ALOX12 (human) lipoxygenase inhibition; P18054; Potency, µM (series often up to 108 µM), inactives show at the highest dose activity change, negative = inhibition, actives largely listed as inhibitors; 580,000 tested, 1.1% active; purified 12hLO, xylenol orange hydroperoxide absorbance; further: potency means the concentration at half of the fitted maximal effect; on the % scale 0 is the no-effect control and ±100 the full control effect
Target sequence (P18054 whole entry, looked up): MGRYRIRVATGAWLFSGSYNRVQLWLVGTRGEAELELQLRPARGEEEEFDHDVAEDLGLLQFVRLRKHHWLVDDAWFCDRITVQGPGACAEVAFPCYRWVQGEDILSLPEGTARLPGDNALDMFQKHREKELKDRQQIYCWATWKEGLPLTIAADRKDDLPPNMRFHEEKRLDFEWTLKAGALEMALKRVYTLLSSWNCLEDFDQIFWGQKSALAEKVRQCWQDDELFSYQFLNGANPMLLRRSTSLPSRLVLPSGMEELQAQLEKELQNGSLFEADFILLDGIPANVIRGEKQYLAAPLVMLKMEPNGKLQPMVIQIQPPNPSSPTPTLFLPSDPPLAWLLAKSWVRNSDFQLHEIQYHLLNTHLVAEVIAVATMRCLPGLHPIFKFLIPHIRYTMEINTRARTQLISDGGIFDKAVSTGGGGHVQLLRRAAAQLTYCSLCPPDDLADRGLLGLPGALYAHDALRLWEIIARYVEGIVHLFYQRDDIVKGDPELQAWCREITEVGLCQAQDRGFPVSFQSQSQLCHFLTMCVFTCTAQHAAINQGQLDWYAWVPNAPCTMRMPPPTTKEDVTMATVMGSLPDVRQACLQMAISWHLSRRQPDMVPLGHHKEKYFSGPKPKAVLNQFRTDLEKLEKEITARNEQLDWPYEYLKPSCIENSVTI
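Purified human 12hLO (150 nM final) in 25 mM Hepes, 0.01% Triton X-100, pH 7.0 was preincubated 15 min at room temperature with compound. Then 40 uM arachidonic acid was added, 30 min. Hydroperoxide was read by Fe-XO absorbance ratio 573/405 nm.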
Integrin act MD – activators of alpha7 integrin expression for muscular dystrophy. 350,000 tested, 0.064% active. AID 624291. alpha7betagal myoblasts, beta-gal FDG fluorescence, 48 h. Potency, µM (doses to about 38.3 µM), for the others: at the top dose activation, hits mostly activators;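 further: potency means the concentration at half of the fitted maximal effect; 100% = response of the positive control SU9516; nearly all actives have a fitted effect of over 60% in size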
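Alpha7betagal+/- myoblasts (passage 13) were plated 16-24 hr, then exposed to compounds (1:260 dilution of DMSO stock) for 48 hours at 37C. After MPER lysis, β-galactosidase reporter activity was read as FDG fluorescence (ex 480/em 540) after 30 minutes.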
uPA generation – cell surface uPA generation inhibition | 330,000 tested, 0.31% active | AID 540303 | cell surface uPA generation assay, qHTS | Potency, µM (doses to about 38.3 µM), without a hit: top-dose activity change, negative = inhibition, hits mostly inhibitors; active means well fitted inhibition curve with a large enough effect; inconclusive means small, poorly fitted or top-dose-only effect; inactive means no such curve, though single readings can be large or run the other way; tested in mouse RAW 264.7 cells; further: potency means the concentration at half of the fitted maximal effect; on the % scale 0 is the no-effect control and ±100 the full control effect; nearly all actives have a fitted effect of over 55% in size
Nrf2 ARE act – activates Nrf2 signaling; AREc32 ARE-luciferase reporter (MCF7-derived line), luminescence, 24 h; Potency, µM (series often up to 46.1 µM), inactives show at the highest dose activation, most hits filed as activators; AID 624171; 410,000 tested, 0.31% active; further: potency means the concentration at half of the fitted maximal effect; % of control where 0% means no effect; nearly all actives have a fitted effect of over 65% in size
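ARE activation measured as luciferase luminescence (Steady-Glo, 30 min RT) in AREc32_Fluc cells after 24 hr compound exposure at 37 deg C, 5% CO2; cells seeded overnight at 1000/well in OPTI-MEM, 5% FBS.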
The depositor's hits bear a star; ? = inconclusive; / = not tested or not shown; [ ] = another dose, or the depositor's remark. Unless noted, the call rests on the fitted dose curve; in most records, active means well fitted curve in the direction sought with a large enough effect; inconclusive means small, poorly fitted or top-dose-only effect, or another doubt; inactive means no such curve, though single readings can be large; an effect the other way counts as inactive or inconclusive.

SMILES	IL2 activator	12-LOX inh	Integrin act MD	uPA generation	Nrf2 ARE act
COCc1n[nH]c(=S)n1Cc1ccc(Cl)cc1	/	15.8µM*	/	/	/
O=C(c1ccccc1)N1Cc2[nH]cnc2C[C@H]1c1nc(-c2ccncc2)no1	/	42.6%[176 µM]	/	/	/
COc1ccc2nc([C@H]3CCN(C(C)C)C3)[nH]c2c1	/	-4.9%[176 µM]	/	/	/
O=C(c1ccccc1F)N1CCCCCC1c1nnc(-c2ccccc2)o1 (configuration not stated)	/	4.9%	/	/	/
CC1CN(Cc2ccccc2)c2ccccc2NC1=S (configuration not stated)	0.0	35.5µM*	1.0%	5.1%	-1.3%
Cc1cccc(C2NC(=O)c3c(sc(C)c3C)N2)c1O (configuration not stated)	1.6	-16.6%	-12.8%	4.6%	3.0%
O=c1c2cn[nH]c2[nH]c(=S)n1-c1ccccc1	1.6	6.31µM*	-2.0%	-0.7%	-0.2%
Cc1cc(C(=O)NC(=S)Nc2ccccc2N2CCCC2)ccc1[N+](=O)[O-]	0.4	-1.6%	-16.7%	-0.9%	0.3%
O=C(N/N=C/c1cc(Cl)cc([N+](=O)[O-])c1O)C1CC1	-0.5	-26.7%	21.3%	-1.9%	22.9%
COc1ccccc1Nc1nc(-c2ccc3c(c2)CCC(=O)N3)cs1	/	10µM*	/	/	/
Cc1cc(C)cc(NC(=O)CN(C)S(=O)(=O)c2ccc3[nH]c4c(c3c2)CCCC4)c1	/	-7.5%	/	/	0.9%
O=C(Nc1ccc2c(c1)OCCO2)N1CCCCCC1CN1CCOCC1 (configuration not stated)	/	52.7%	/	/	/
Cc1ccccc1NC(=O)CSc1nc2nccnc2c(=O)n1CCc1ccccc1	/	-0.6%	/	/	/
CCC(CC)NC(=O)CCC1CCN(C(=O)c2ccccc2)CC1	/	16.6%	/	/	/
Cc1ccc(NS(=O)(=O)c2ccc(Cl)c(NC(=S)NC(=O)C3CCCCC3)c2)cc1Cl	-0.8	12.6µM*	-21.3%	-4.8%	-1.8%
CC1(C)CC(=O)C(C=Nc2ccccc2C(=O)O)=C(O)C1	1.4	2.9%[57.4 µM]	5.0%	0.6%	0.4%
C[C@@H](CO)NC(=O)c1ccc2c3n(nc2c1)-c1ccccc1CO3	-0.2	-20.1%	24.5%	1.12µM*	-4.4%
COc1cc(NC(=S)N2CCC(C(O)(c3ccccc3)c3ccccc3)CC2)cc(OC)c1	-4.2	39.8µM*	-28.0%	?	-0.5%
CCn1cc(S(=O)(=O)N2CCC(c3noc(-c4ccccn4)n3)C2)cn1 (configuration not stated)	/	36.1%	/	/	/
CCN1c2cc(C(=O)Nc3cc(F)cc(F)c3)ccc2C(=O)N2CCCCC21 (configuration not stated)	/	38.1%	/	/	/
CCN(CC)c1ccc(/C=N/N2CC(=O)NC2=S)cc1	1.4	3.55µM*	0.0%	?	0.8%
C/C(=N\NC(=O)c1csc(C)c1C)c1ccco1	2.0	0.0%	13.7%	-6.9%	-0.4%
Cc1cc(C(=O)NC(=S)Nc2ccccc2N2CCOCC2)ccc1[N+](=O)[O-]	0.2	28.2µM*	23.1%	6.6%	-0.6%
CCc1ccc(NC(=O)Nc2ccc3sc(NC(C)=O)nc3c2)cc1	/	7.08µM*	/	/	/
O=C(CSc1ccc(-c2ccco2)nn1)N1CCCC1	-1.3	-18.1%	?	0.0%	10µM*
SMILES	IL2 activator	12-LOX inh	Integrin act MD	uPA generation	Nrf2 ARE act
COc1ccc(S(=O)(=O)N2CCN(Cc3cc(OC)c(O)c(OC)c3)CC2)cc1	1.3	0.562µM*	-8.7%	4.2%	-1.1%
CC1(C)CC(N2CCCC2)=CC(=[N+]2CCCCC2)C1	-1.8	39.8µM*	-46.1%	?	-0.3%
COc1cc2c(cc1OC)CN(C(=O)/C=C/c1ccccc1[N+](=O)[O-])CC2	-0.4	?	-47.7%	-12.2%	6.8%
CCOC(=O)C1=C(O)/C(=C\c2ccc(CNS(=O)(=O)c3ccc(Br)cc3)o2)N=C1C	0.3	44.7µM*	-23.7%	4.1%	-0.7%
O=C(Nc1ccc(Cl)cc1)Nc1nc(-c2ccccc2)cs1	-0.2	-1.5%	-13.7%	-6.0%	0.1%
COc1cc(C2C(C(=O)c3ccc(C)o3)=C(O)C(=O)N2c2cc(C)on2)ccc1OCc1ccccc1 (configuration not stated)	-0.1	?	4.4%	-9.8%	-0.3%
COCOc1cc(O)c(C(=O)/C=C/c2ccccc2)c(OCOC)c1	0.1	0.1%	-34.5%	10µM*	26.8%
Cc1ccc(C(=O)CSc2nsc(C)c2C#N)cc1	0.9	?	-0.8%	-2.3%	6.0%
S=c1[nH]nc(Nc2ccc(Cl)cc2)s1	1.0	?	33.5%	10.3%	3.9%
O=C(CN1CCCCC1)Nc1nnc(-c2ccccc2)s1	-3.7	1.3%	12.5%	0.8%	?
C#Cc1ccc([C@H]2C=C(C(=O)O)O[C@@H](OCc3ccc(CO)cc3)C2)cc1	1.5	44.7µM*	6.7%	0.6%	0.8%
Cc1nc([C@@H]2CN(S(=O)(=O)C(C)C)C[C@H]2C(N)=O)n[nH]1	/	50.1µM*	/	/	/
O=C(NCCn1cccc1-c1nc(-c2ccc3c(c2)OCO3)no1)c1ccc(Cl)cc1	/	12.6µM*	/	/	/
COc1ccc2[nH]c(C)c(C(=O)CN3CCN(C/C=C/c4ccccc4)CC3)c2c1	-1.1	-10.5%	-20.3%	-1.5%	4.1%
Cc1cc(/C=C(/C#N)c2ccccn2)c(C)n1C1CC1	/	11.2µM*	/	/	/
Oc1cccc(/C=N/N(Cc2ccccc2)c2ccccc2)c1	-1.4	50.1µM*	-30.3%	4.3%	0.2%
COc1ccc(N(C(=O)c2snc(C(N)=O)c2N)C(C(=O)NC2CCCC2)c2ccco2)cc1 (configuration not stated)	-0.1	-24.0%	7.8%	-0.9%	0.0%
COc1ccc(C(=O)COc2ccc3c(c2)OCO3)cc1OC	/	44.7µM*	/	/	/
Cc1ccc(SCC(=O)NC(C)(C#N)C2CC2)c(C)c1 (configuration not stated)	/	35.5µM*	/	/	/
CCOC(=O)c1nn(-c2ccc(F)cc2)c(=O)c2c(N)scc12	0.7	?	12.9%	6.7%	6.8%
Cc1ccc(CNc2nc3ccccc3n2C)cc1	-1.8	-8.6%	9.5%	3.98µM*	-1.9%
CC(=O)Nc1ccc(N(C(=O)c2cnccn2)C(C(=O)NC2CCCCC2)c2ccc(F)cc2)cc1 (configuration not stated)	0.1	?	11.2µM*	-0.2%	1.4%
N/C(=N\OC(=O)COc1cc(Cl)c(Cl)cc1Cl)c1ccncc1	-1.8	-10.9%	11.2µM*	5.1%	-0.5%[9.22 µM]
CC(=O)C1=C(C)NC(SCC(=O)c2ccccc2)=C(C#N)C1CC(C)C (configuration not stated)	-0.5	7.94µM*	-43.2%	10.8%	18.2%
COc1cncc(Nc2cnc3ccc(-c4cccc(CO)c4)nn23)c1	/	1.9%[176 µM]	/	/	/
SMILES	IL2 activator	12-LOX inh	Integrin act MD	uPA generation	Nrf2 ARE act
CC1=Nc2c(cnn2-c2ccc(C)c(Cl)c2)C2=NCCCN12	/	1.9%	/	/	/
COc1cccc2c1OC1(CCN(C(C)=O)CC1)N1N=C(c3ccccc3)CC21 (configuration not stated)	/	49.9%	/	/	/
Cc1ccc(/C=C/C(=O)c2ccccc2)o1	/	14.1µM*	/	/	/
Cc1scc(C(=O)NCC2CCCCC2)c1C	/	15.8µM*	/	/	/
COC(=O)C(=C/C(C)=C/c1cccs1)C(=O)OC	-4.5	-22.9%	-30.9%	-4.5%	14.1µM*
Cc1nn(-c2ccccc2)c(Cl)c1/C=C1\SC(=S)N(CCCCCC(=O)O)C1=O	-0.3	-23.9%	0.0%	-63.6%	?
